This is a sample that favours compounds with a hit; in the whole collection about 3.6% have one here.
PHOSPHO1 inh = blocks human PHOSPHO1 phosphatase activity; Q8TCT1; recombinant PHOSPHO1, absorbance phosphatase assay; inhibition, % at 13.3 µM; hit rate 1.1% among 290,000; AID 1565; in the data active = inhibition above about 60%
A3A deaminase = blocks human APOBEC3A ssDNA deamination. P31941. recombinant A3A, FAM/TAMRA ssDNA deamination fluorescence. inhibition, % at 20 µM. hit rate 0.41% among 330,000;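 active = at least 40% inhibition at 20 µM here, with at most 30% in a related deaminase screen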;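 also: plate controls were A3A with DMSO for no effect and wells lacking A3A enzyme for full effect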
Target sequence (P31941 whole entry, looked up): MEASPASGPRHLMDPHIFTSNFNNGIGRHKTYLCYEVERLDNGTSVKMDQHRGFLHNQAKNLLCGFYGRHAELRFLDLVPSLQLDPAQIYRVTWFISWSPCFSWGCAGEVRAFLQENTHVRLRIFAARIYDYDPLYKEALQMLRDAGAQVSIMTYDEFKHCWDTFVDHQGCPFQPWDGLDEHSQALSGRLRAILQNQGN
A3G deaminase = blocks human APOBEC3G single-stranded DNA deamination | Q9HC16 | inhibition, % at 20 µM | hit rate 0.28% among 330,000 | recombinant A3G, ssDNA deamination FAM/TAMRA fluorescence;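 active = inhibition of at least 40% at 20 µM, with no more than 30% in the related APOBEC3A deaminase screen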;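 also: plate controls were DMSO wells with A3G for no effect and wells lacking A3G enzyme for full effect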
Target sequence (Q9HC16 whole entry, looked up): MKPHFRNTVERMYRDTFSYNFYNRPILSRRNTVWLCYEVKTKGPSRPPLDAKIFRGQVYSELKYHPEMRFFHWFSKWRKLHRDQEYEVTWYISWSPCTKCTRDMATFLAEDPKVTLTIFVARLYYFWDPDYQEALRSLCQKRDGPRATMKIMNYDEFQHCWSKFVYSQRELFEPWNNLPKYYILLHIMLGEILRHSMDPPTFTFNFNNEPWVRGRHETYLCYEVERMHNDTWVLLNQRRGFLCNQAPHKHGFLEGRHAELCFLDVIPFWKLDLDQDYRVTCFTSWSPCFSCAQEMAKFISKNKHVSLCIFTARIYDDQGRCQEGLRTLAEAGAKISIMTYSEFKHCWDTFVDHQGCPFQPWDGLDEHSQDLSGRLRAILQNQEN
esBAF inh = inhibitors of esBAF chromatin remodeling in mouse ES cells; Bmi1-luciferase knock-in reporter, 24 h; 100% = twice the neutral-well signal; reporter increase, % at 12.5 µM; hit rate 2% among 350,000; in the data active = activation above about 40%; inconclusive = no clear call, values can overlap the other calls;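 also: 0% = median of the plate's neutral control wells and 100% = double that signal; a rise in the Bmi1 reporter signal indicates esBAF inhibition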
Wnt bcat act = activates Wnt/beta-catenin signaling in a reporter cell assay; activator, plate reader; activation, % at 9.35 µM; hit rate 1.2% among 300,000; in the data active = activation above about 30%, passing the limit was not always enough; inconclusive = no clear call, values can overlap the other calls;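 also: 0% = neutral control wells and 100% = positive control wells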
MITF TRPM1 HTS = MITF TRPM1 promoter activation in melanoma cells; AID 588334; SK-MEL-5 TRPM1-promoter luciferase, 24 h; % of positive control, neutral wells = 0; hit rate 0.75% among 300,000; activation, % at 12.5 µM;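 active = mean activation of at least 80% with every replicate also reaching 80%; inconclusive = mean reaches 80% but some replicate falls short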;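 also: 0% = neutral control wells and 100% = parthenolide positive control wells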
Numbers without * were called inactive; u = inconclusive; x = no result shown.

SMILES	PHOSPHO1 inh	A3A deaminase	A3G deaminase	esBAF inh	Wnt bcat act	MITF TRPM1 HTS
O=C(OCc1ccccc1)c1ccc2c(c1)-c1ccccc1C2=O	0	0	-2	x	41*	113*
CSc1nnc2c(n1)c(C)nn2-c1cccc(C)c1	5	7	0	45*	37*	x
O=C(N[C@H]1CC[C@H](CCn2cc(-c3ccccc3)nn2)O[C@@H]1CO)c1ccccc1F	x	x	x	-22	x	x
Cc1ccc(C(=O)n2nc(-c3cccnc3)nc2N)cc1	-9	1	-6	x	x	-2
Cc1ccc(OCC(=O)Nc2ccccc2C(N)=O)cc1	3	-5	-11	u	57*	61
Cc1cc(C)n(CC(O)COc2ccc(Cl)cc2Cl)n1 (stereo not drawn)	24	-4	-6	52*	5	x
O=[N+]([O-])c1ccccc1COc1ccc(Cl)c2cccnc12	37	-4	-4	-42	41*	6
Cc1cc(C(=O)CSc2n[nH]c(N)n2)c(C)n1-c1ccccc1	95*	2	3	37	12	4
O=C(C[C@H]1CC[C@H]2[C@@H](COC[C@@H](O)CN2C(=O)Nc2ccc(C(F)(F)F)cc2)O1)NCCc1ccncc1	x	x	x	2	x	x
C[C@@H]1CN([C@H](C)CO)C(=O)c2cc(NC(=O)Cc3cn(C)c4ccccc34)ccc2O[C@@H]1CN(C)Cc1ccc(C(=O)O)cc1	x	x	x	-6	x	x
CCCNC(=O)N(C)C[C@H]1Oc2ncc(-c3ccc(F)cc3)cc2C(=O)N([C@@H](C)CO)C[C@@H]1C	x	x	x	-4	x	x
O=C(CSc1nc2ccccc2[nH]1)c1ccccc1F	24	0	-5	52*	u	56
O=C(NCc1ccc2c(c1)OCO2)C1CC(=O)N(C2CCCCCCC2)C1 (stereo not drawn)	48	1	-1	4	x	-15
CCOC(=O)c1sc(=NC(=O)c2ccc(Cl)s2)n(C)c1C	0	3	0	x	8	54
CO[C@@H]1CN(C)C(=O)c2ccc(NC(=O)c3cc(C)on3)cc2OC[C@@H](C)NC[C@H]1C	x	x	x	3	x	x
C[C@H]1CN([C@@H](C)CO)C(=O)Cc2cc(NS(=O)(=O)c3ccccc3)ccc2O[C@H]1CN(C)C	x	x	x	2	x	x
CN1CCN(c2ccc(NC(=S)NC(=O)/C=C/c3ccco3)cc2)CC1	2	2	6	45*	0	43
O=C(C[C@H]1CC[C@H]2[C@@H](COC[C@H](O)CN2C(=O)c2ccccc2F)O1)N1CCCCC1	x	x	x	-2	x	x
O=C(C[C@@H]1C=C[C@H](NC(=O)Nc2ccc(F)cc2)[C@H](CO)O1)NCc1ccccn1	x	x	x	4	x	x
Cc1csc(SCC(=O)Nc2ccccc2)n1	36	-2	-6	9	2	29
O=S(=O)(c1ccccc1F)N1CCCCN2[C@H](C1)[C@H](c1ccc(-c3cncnc3)cc1)[C@@H]2CO	x	x	x	6	x	x
COc1ccc(/C=N/N2CCN(c3ccccc3OC)CC2)cc1Br	55	-3	-6	38	7	38
CCOc1ccc2cc(/C=C/C(=O)c3ccco3)c(Cl)nc2c1	17	2	-1	57*	x	x
COc1cccc(NC(=O)Nc2cc(C)ccc2OC)c1	22	-1	-1	x	7	4
COc1ccccc1C#Cc1ccc2c(c1)O[C@H](CN(C)Cc1ccccc1)[C@@H](C)CN([C@H](C)CO)S2(=O)=O	x	x	x	-3	x	x
SMILES	PHOSPHO1 inh	A3A deaminase	A3G deaminase	esBAF inh	Wnt bcat act	MITF TRPM1 HTS
CCOC(=O)CC(=O)CSc1nc2c(cc1C#N)CCCCCC2	76*	-3	-6	29	x	x
C/C(=N/NC(=O)c1cccs1)c1ccc(NC(=O)COc2ccc(Cl)cc2)cc1	15	-3	-4	50*	x	-18
CCN(CC)c1ccc(NC(=O)c2ccccc2Br)cc1S(=O)(=O)Nc1ccccc1OC	-7	6	34	x	-3	-4
C[C@@H]1CN([C@@H](C)CO)C(=O)c2cc(NC(=O)c3ccccc3)ccc2O[C@@H](C)CCCCO[C@@H]1CN(C)C(=O)NC1CCCCC1	x	x	x	-1	x	x
CC(C)C(OC(=O)C1=Cc2ccccc2OC1)C(=O)NCC1CCCO1 (stereo not drawn)	x	x	x	-13	36*	9
Cc1cc(NC(=O)c2ccoc2C)ccc1Br	x	-3	-7	88*	57*	86*
O=C(NCc1cccs1)Nc1ccc2c(c1)OCO2	7	2	3	63*	x	x
COc1ccccc1C(=O)NC(=O)Nc1cccc(Cl)c1	19	1	-5	-2	43*	46
C[C@H](CO)N1C[C@H](C)[C@H](CN(C)C(=O)Cc2ccccc2)Oc2ncc(C#Cc3ccccc3F)cc2C1=O	x	x	x	-1	x	x
CCN(CC)c1nc(C=Cc2ccc(N(C)C)cc2)c2nccnc2n1	x	x	x	x	0	x
O=C(N[C@H]1CC[C@@H](CCn2cc(-c3ccccn3)nn2)O[C@@H]1CO)c1ccccc1	x	x	x	-8	x	x
O=C(CN1C(=O)S/C(=C\C=C\c2ccccc2)C1=O)Nc1cccc(O)c1	-2	5	-5	65*	24	52
CCCNC(=O)N(C)C[C@H]1Oc2ncc(C#CC3CC3)cc2C(=O)N([C@@H](C)CO)C[C@H]1C	x	x	x	-13	x	x
O=C(/C=C\Nc1ccc(Cl)cn1)c1ccc(Br)cc1	42	0	-8	x	36*	103*
C[C@@H]1CN([C@H](C)CO)C(=O)CCCn2nncc2CO[C@@H]1CN(C)Cc1ccc2c(c1)OCCO2	x	x	x	-11	x	x
CC1=NN(C(N)=S)C(=O)C1N=Nc1ccc(Cl)cc1Cl (stereo not drawn)	14	-9	-6	79*	12	x
COc1cc(C(=O)Nc2ccc(N(C)C)cc2)cc(OC)c1OC	29	-2	-4	71*	x	51
CCOC(=O)/C(C#N)=C1/C=CN(c2ccccc2)C=N1	16	-4	-2	37	5	59
N/C(=N\OC(=O)c1ccc(Cl)cc1[N+](=O)[O-])c1cccnc1	38	-2	-10	x	37*	x
CO[C@H]1CN(C)C(=O)c2cc(NC(=O)c3nc4ccccc4s3)ccc2OC[C@@H](C)N(Cc2cccnc2)C[C@H]1C	x	x	x	18	x	x
Cc1noc(C)c1NC(=O)N(C)C[C@H]1OCCCC[C@@H](C)Oc2ccc(NS(=O)(=O)c3ccc(F)cc3)cc2C(=O)N([C@H](C)CO)C[C@H]1C	x	x	x	6	x	x
CCCC(=O)Nc1ccc2c(c1)OC[C@@H](C)N(Cc1ccncc1)C[C@H](C)[C@@H](OC)CN(C)C2=O	x	x	x	-9	x	x
CCc1cc(C(=O)N2CCOCC2)c(NC2=NS(=O)(=O)c3ccccc32)s1	84*	-3	-4	-12	-3	-8
CCC(=O)N(C)C[C@H]1Oc2cc(-c3cccc(F)c3)ccc2S(=O)(=O)N([C@@H](C)CO)C[C@H]1C	x	x	x	3	x	x
C[C@@H]1CN([C@@H](C)CO)C(=O)c2cccc(NC(=O)C3CCOCC3)c2O[C@H]1CN(C)C(=O)Nc1ccc2c(c1)OCO2	x	x	x	-1	x	x
CO[C@@H]1CN(C)C(=O)c2cc(NC(=O)C3CCC3)ccc2OC[C@@H](C)N(C(=O)Nc2ccc(C(F)(F)F)cc2)C[C@H]1C	x	x	x	7	x	x
O=C1COc2ccc(N3C(=O)C=CC3=O)cc2N1	2	-3	49*	x	x	x
CCOc1ccc2[nH]c(=O)c(CN(Cc3ccccc3)C(=O)N3CCCC3)cc2c1	74*	-4	-4	-6	-1	5
